Assay results as given in ChEMBL document CHEMBL3988442, “University of Dundee, Small-Polar-MMV Screening Library” (2021).
Out of some 67,000 compounds screened, about 300 (0.45%) showed an effect of 50% or more. This is one part of a sample in which strong results are shown more often than they occur.

target: Polyketide synthase Pks13 (Mycobacterium tuberculosis (strain ATCC 25618 / H37Rv)) (UniProt I6X8D2); test: Mycobacterium tuberculosis Polyketide synthase 13 Thioesterase (PKS13); assay type: functional; parameters: scale not given: in the data most compounds retested in dose-response had high values; conditions: 30 µM
Sequence (I6X8D2 whole entry): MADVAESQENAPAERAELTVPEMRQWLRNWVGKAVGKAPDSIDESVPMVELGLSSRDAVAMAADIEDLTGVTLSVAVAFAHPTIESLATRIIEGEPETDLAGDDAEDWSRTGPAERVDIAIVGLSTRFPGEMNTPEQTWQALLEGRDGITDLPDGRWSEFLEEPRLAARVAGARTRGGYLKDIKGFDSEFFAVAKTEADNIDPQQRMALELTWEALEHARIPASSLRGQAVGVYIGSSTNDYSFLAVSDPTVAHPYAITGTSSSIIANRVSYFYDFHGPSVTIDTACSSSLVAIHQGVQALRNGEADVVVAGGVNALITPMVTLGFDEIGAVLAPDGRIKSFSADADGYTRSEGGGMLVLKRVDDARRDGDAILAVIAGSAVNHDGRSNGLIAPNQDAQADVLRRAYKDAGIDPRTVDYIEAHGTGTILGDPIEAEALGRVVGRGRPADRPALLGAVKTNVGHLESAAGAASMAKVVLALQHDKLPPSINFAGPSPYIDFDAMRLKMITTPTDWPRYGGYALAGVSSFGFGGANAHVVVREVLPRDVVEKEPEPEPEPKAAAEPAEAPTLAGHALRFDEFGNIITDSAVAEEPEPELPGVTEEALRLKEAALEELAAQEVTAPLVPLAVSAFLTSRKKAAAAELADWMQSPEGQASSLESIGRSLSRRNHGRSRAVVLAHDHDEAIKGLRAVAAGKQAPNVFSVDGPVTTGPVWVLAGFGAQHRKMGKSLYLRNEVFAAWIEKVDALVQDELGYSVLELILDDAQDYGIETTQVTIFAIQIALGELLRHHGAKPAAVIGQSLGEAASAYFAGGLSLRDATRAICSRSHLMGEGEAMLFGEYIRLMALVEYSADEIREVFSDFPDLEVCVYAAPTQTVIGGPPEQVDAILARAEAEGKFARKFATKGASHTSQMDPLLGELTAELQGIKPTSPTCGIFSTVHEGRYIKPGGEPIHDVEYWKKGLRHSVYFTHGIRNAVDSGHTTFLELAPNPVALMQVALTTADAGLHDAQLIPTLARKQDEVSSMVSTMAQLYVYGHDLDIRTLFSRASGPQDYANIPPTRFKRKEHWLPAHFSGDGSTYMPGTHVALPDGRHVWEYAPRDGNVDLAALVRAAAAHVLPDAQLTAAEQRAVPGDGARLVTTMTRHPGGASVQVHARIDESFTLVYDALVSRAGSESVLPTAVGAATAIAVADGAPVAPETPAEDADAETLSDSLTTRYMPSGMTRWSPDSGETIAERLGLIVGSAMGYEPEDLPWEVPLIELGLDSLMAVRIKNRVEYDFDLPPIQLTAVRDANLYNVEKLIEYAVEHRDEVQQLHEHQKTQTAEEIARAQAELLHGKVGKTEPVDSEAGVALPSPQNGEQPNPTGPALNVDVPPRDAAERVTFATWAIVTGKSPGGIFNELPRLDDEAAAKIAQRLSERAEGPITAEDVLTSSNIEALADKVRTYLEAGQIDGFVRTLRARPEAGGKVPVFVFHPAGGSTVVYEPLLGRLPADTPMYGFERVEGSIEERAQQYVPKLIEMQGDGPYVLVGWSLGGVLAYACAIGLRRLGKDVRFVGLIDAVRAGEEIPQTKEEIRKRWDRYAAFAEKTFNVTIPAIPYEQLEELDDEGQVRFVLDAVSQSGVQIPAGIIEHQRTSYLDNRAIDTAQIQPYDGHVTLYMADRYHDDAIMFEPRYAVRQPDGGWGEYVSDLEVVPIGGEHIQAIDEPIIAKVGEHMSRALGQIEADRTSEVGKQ

Structure (SMILES) | Percent Effect [%]
Fc1cnc(N2CCO[C@H]3CN(CC4CCCCC4)C[C@H]32)nc1 | -51
CN(Cc1ccco1)C[C@H]1OC[C@@H]2CCN(Cc3cccs3)C[C@@H]21 | -7.96
NC(=O)N1CC[C@@H]2O[C@H](COCC(=O)N3CCCC3)CC[C@@H]21 | 9.98
CCCc1ccc(CN2C[C@H]3C(=O)N(CC4CC4)C[C@@]3(C(=O)O)C2)o1 | -6.91
CN1CCCC(N2CCN(c3nc4ccccn4c3C#N)CC2)C1 (stereo not drawn) | 15.1
O=C(CSCC1CC1)N1C[C@@H]2CC[C@H](C1)N(Cc1ccccn1)C2=O | -35
CCOc1cc(/C=C/c2ncc(C(=O)O)s2)cc(Br)c1OC | 17.1
Cn1cc(N2C(=O)CC[C@@H]3[C@H]2CCN3Cc2cccc(C#N)c2)cn1 | -11.3
COCC(=O)N1C[C@H]2CNC[C@@]2(C(=O)NCc2cccc3[nH]ccc23)C1 | -18.7
COc1ccc2[nH]cc(-c3ccnc(N4CCC(C)CC4)n3)c2c1 | 71.9
CCc1cccc(NS(=O)(=O)c2cc(C)c(C(=O)O)s2)c1 | 56.8
O=C(c1ccoc1)N1CC[C@@H]2O[C@@H](COCc3ccncc3)CC[C@@H]21 | -10.6
COCCN1C(=O)[C@]2(CC[C@@H]3CN(Cc4ccccc4F)C[C@@H]32)N=C1C | -17.4
Cc1ncc2c(n1)CCN(CCCc1nc3ccccc3o1)C2 | 0.614
CC(=O)NCC1CCN(C(=O)NCc2ccc3c(c2)OCCO3)CC1 | -0.159
Cn1nc(C2CCCN(Cc3ccccc3)C2)c2nccnc21 (stereo not drawn) | 3.08
CS(=O)(=O)N1CCO[C@@H]2CN(C(=O)C3CC(F)(F)C3)C[C@@H]2C1 | -14.3
CC(C)COC1CC2(CCN(C(=O)Cc3ccccn3)CC2)C1 | 0.268
O=C1CC[C@H]2[C@H](CCN2c2ccccn2)N1CC1CCOCC1 | -8.5
CNc1ncc(CN(C)C(=O)c2cccc(-n3cccn3)c2)cn1 | -5.61
O=C(NCCCn1nc2ccccn2c1=O)NCc1ccccc1 | 2.17
CC1(C)OCC(CNC(=O)c2cnn(-c3cc(Cl)ccc3Cl)c2N)O1 (stereo not drawn) | -5.14
CN1CCS(=O)(=O)[C@@H]2CCN(C(=O)c3ccccc3)CC[C@@H]21 | -9.08
Cc1cnc(N2CCN3C[C@H](OCc4ccccn4)C[C@H]3C2)nc1 | -24.2

Structure (SMILES) | Percent Effect [%]
COC[C@H]1CNC(=O)[C@@H]2CCN(Cc3ccc(F)cc3)CC[C@H]12 | -30.6
CS(=O)(=O)NC[C@]12COC[C@H]1CN(C(=O)CCc1ccccc1)C2 | -0.91
CN1C[C@@H]2CN(C(=O)C3CC=CC3)C[C@@H]2C1=O | -9.96
Cn1cc(CN2C[C@@H]3COC[C@]3(CNC(=O)c3ccsc3)C2)cn1 | -27.4
CC1(NC(=O)Cc2csc(-c3ccccc3Cl)n2)CCS(=O)(=O)C1 (stereo not drawn) | -7.78
CCCN1CCN(C(=O)c2ccc(Cl)cn2)[C@H]2CS(=O)(=O)C[C@H]21 | 5.71
CCO[C@H]1CC[C@H]2[C@H]1OCCN2C(=O)c1nn(C)c2ccccc12 | -2.76
O=C(NC1CC1)[C@@H]1CCO[C@@H]2CCN(C3CCOCC3)C[C@H]21 | -9.37
Cn1ccc(C(=O)NCc2cccc(CN3CCCC3)c2)cc1=O | 56.3
O=C1OCCN1CC(=O)N1C[C@H]2CC[C@@H]1CN(C(=O)c1ccccn1)C2 | -14.6
O=C(Nc1cc(CSCCO)ccn1)c1ccc(Cl)o1 | 62
CNC(=O)c1cc2c(nc1NCC(C)C)CCN(c1ccncn1)CC2 | 94.4
CC(=O)N1N=C(c2ccco2)OC1C(=O)NCC(C)C (stereo not drawn) | 52.5
CC(C)C(=O)N1CC[C@@H]2[C@H](CC1)N(Cc1cccnc1)CCS2(=O)=O | -7.83
c1ccc(OCC2C[C@@H]3[C@@H](C2)OCCN3CC2CCOCC2)nc1 (stereo partly drawn) | -0.0246
Cn1cc(I)c(C(=O)NCCCn2cc(Br)cn2)n1 | 55
Cc1cc(CN(C)C(=O)c2ccc(C(F)(F)F)nc2)no1 | -4.93
Cc1cc(CN2CCN(CC3CC3)[C@@H]3CS(=O)(=O)C[C@@H]32)ccc1F | -14.2
CCC1(CC)Cc2ccccc2-c2nc(CN(C)C)nc(O)c21 | -41.1
O=C(CCc1cc(Cl)no1)N1CCC(c2cc3ncccc3cn2)CC1 | 129
O=C1CO[C@H]2CN(C3CCOCC3)C[C@H]2N1Cc1ccc(F)cc1 | 18.6
COc1cccc(-c2noc(-c3ccc(NCC4CC4)nc3)n2)c1OC | 36.1
Cc1ccoc1C(=O)N1C[C@@H]2[C@@H](C1)OCC(=O)N2Cc1cccnc1 | -9.46
CCN(Cc1nc2c(cnn2C)c(=O)[nH]1)c1cccc(F)c1 | -8.73
